# PKM2 activator: activators of human pyruvate kinase M2 | P14618 | purified PKM2, Kinase-Glo ATP luminescence, activation; response scale: 0% is enzyme alone, no compound | Potency, µM (highest dose often 57.5 µM), actives largely listed as activators | 0.34% of 260,000 active; further: nearly all actives have a fitted effect of over 55% in size
# Target sequence (P14618 whole entry, looked up): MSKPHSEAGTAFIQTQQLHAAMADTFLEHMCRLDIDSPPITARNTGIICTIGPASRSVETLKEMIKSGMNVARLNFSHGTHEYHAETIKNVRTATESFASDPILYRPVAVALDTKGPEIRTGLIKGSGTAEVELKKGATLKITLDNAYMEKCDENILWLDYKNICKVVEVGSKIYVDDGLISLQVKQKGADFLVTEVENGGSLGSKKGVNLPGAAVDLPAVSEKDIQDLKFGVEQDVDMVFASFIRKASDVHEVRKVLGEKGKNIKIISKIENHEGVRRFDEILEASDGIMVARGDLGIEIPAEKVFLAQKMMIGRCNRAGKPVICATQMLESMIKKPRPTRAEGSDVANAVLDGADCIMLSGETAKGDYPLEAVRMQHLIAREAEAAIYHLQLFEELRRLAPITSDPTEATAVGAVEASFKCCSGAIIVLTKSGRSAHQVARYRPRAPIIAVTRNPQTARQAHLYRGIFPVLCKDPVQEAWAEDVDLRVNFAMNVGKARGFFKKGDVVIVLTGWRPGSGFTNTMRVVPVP
#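 ATP formation by purified human PK-M2, quantified via coupled luciferase luminescence after 1 h at room temperature with 0.1 mM ADP and 0.5 mM PEP final.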
# ClpP mod: qHTS Assay for Activators of ClpP; purified B. subtilis ClpP, FRET peptide cleavage, 20 min; AID 651965, 2013; ATP-dependent Clp protease proteolytic subunit (Bacillus subtilis (strain 168)), P80244; 1.9% of 340,000 active; Potency, µM (titrated, usually from 57.5 µM); active means well fitted falling curve with a large enough effect; inconclusive means small, poorly fitted or top-dose-only effect; inactive means no such curve, though single readings can be large or run the other way; further: the source files actives as falling curves though it sought activators and does not explain the sign; nearly all actives have a fitted effect of over 65% in size
#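 Purified B. subtilis ClpP, 10 microg/mL final in Tris/HCl pH8 with KCl, BSA, glycerol and Tween-20, cleaved an Abz/nitrotyrosine-quenched decapeptide. Fluorescence (ex 320, em 430) was read at 0 and 20 min at room temperature. Delta was normalized to 5.8 microM ADEP and DMSO/no-enzyme controls.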
# IL2 activator: activators of IL-2; IL-2 activation reporter assay, cell-based qHTS; stimulated with anti-CD3/CD4/CD28 beads; in transgenic mouse T cells; activation, % (series mostly up to about 46 µM); 0.065% of 360,000 active; in the data active means activation above about 50%; inconclusive means mostly about 30% to 49%
#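 Using fluorescent plate cytometry, EGFP and DsRed are detected in transgenic mouse T cells stimulated 18 h at 37 degrees C with antibody-coated beads after 60 min compound pretreatment.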
# NPSR antag: neuropeptide S receptor (human) antagonism, cAMP; Q6W5P4; CHO-NPSR cells, cAMP TR-FRET, antagonist mode; Potency, µM (doses to about 38.3 µM), usual class: inhibitors; 1% of 220,000 active; further: nearly all actives have a fitted effect of over 50% in size
# A number is an active result; n = inactive; u = inconclusive; x = no result shown; [ ] = dose if it differs, or a comment. The list is not random: actives were taken first. Their share in the collection is about 2%. Unless noted, the call rests on the fitted dose curve; in most records, active means well fitted curve in the direction sought with a large enough effect; inconclusive means small, poorly fitted or top-dose-only effect, or another doubt; inactive means no such curve, though single readings can be large; an effect the other way counts as inactive or inconclusive.
SMILES,PKM2 activator,ClpP mod,IL2 activator,NPSR antag
C=CCOC(=O)COc1ccc2c(C)c(C)c(=O)oc2c1C,n,16µM,n,n
CCn1cc(C(=O)NCc2ccncc2)c(=O)c2cc(F)c(N3CCN(C(=O)c4ccco4)CC3)cc21,n,x,n,n
COc1cccc(/C=C/C(=O)OCC(=O)Nc2cc(C(F)(F)F)ccc2Cl)c1,n,35µM,n,n
Cc1ccc(N/C(N)=N/c2nc(C)cc(N3CCCCC3)n2)c(C)c1,n,x,n,10µM
CCNc1nc(OC)nc(Oc2ccc(C(=O)OC)cc2)n1,n,n,n,n
COc1ccc2c(c1)C(C1C(=O)CCCC1=O)c1ccccc1O2 (stereo unspecified),n,n,n,n
CCCCC(=NCCc1c(C)[nH]c2ccccc12)C1=C(O)CC(c2ccccc2)CC1=O (stereo unspecified),n,x,n,7.9µM
CCc1ccc(S(=O)(=O)c2n[nH]n3c2nc(=O)c2ccccc23)cc1,n,32µM,n,n
COc1ccc(N2CCN(C(=O)CSc3nnc4c(C)cc5ccccc5n34)CC2)cc1,n,n,n,n
Cc1ccc(NC(=O)c2cccc(NC(=O)N3CCSc4ncccc43)c2)cc1F,x,n,x,x
Cc1cc(NC(=O)c2cc(-c3ccc(C)s3)nc3ccccc23)no1,n,n,n,n
COC(=O)c1ccc(Cl)c(NC(=O)CN(c2ccc3c(c2)OCO3)S(C)(=O)=O)c1,n,n,n,n
CCOC(=O)C1(CC2CC2)CCN(C(=O)c2cc(C3CC3)nc3ccccc23)CC1,n,x,n,n
CCn1c(=O)n(CC)c2cc(N3CCCCC3)c(NC(=O)Nc3cc(Cl)ccc3OC)cc21,x,28µM,x,x
Cc1cc(C(F)(F)F)c2c(C)nn(CCc3nn[nH]n3)c2n1,n,17.8µM,n,n
O=C(Nc1ccc(-c2nc3ccccc3[nH]2)cc1)c1ccc(N2C(=O)CCC2=O)cc1,n,22µM,n,n
COCCn1c(=O)[nH]c2cc(C(=O)NCc3ccccc3)ccc2c1=O,n,14.1µM,n,n
CCS(=O)(=O)c1nc(S(=O)(=O)c2ccc(C)cc2)c(NCCCn2ccnc2)s1,x,n,n,x
Cc1ccc(C)c(N2CCN(C(=O)Cn3ncc4ccsc4c3=O)CC2)c1,x,n,x,x
O=C(COC(=O)c1cccc2ccccc12)Nc1cccnc1Cl,n,16µM,n,n
COc1ccc(NC(=O)COC(=O)COc2cccc(Br)c2)cc1OC,x,x,n,n
Cc1ccc(C)c(NC(=O)CSc2nc(-c3ccccc3Cl)nc3c2Cc2c(CO)cnc(C)c2O3)c1,x,n,x,x
COCc1cc(C)nc(N2CCN(Cc3ccccc3)CC2)c1C#N,n,n,n,n
O=C(CCNC(=O)c1ccc(Br)cc1)NNC(=O)C1COc2ccccc2O1 (stereo unspecified),x,n,n,x
Cc1ccc(C(=O)CSc2nccn2-c2ccccc2)cc1,n,28.2µM,n,n
SMILES,PKM2 activator,ClpP mod,IL2 activator,NPSR antag
CCCn1c(C)cc(C(=O)COc2ccc(C)nc2[N+](=O)[O-])c1C,n,n,n,n
COc1ccc(OCc2nnnn2-c2ccccc2)cc1,n,n,n,n
CCCc1sc(N/N=C/c2ccccn2)nc1-c1ccc(F)cc1,n,n,n,10µM
Cc1ccc(S(=O)(=O)NCc2ccccc2)cc1C(=O)N1CCCC(C(F)(F)F)C1 (stereo unspecified),x,n,n,x
CC(C)Sc1nc(N)c2c3c(sc2n1)CN(C)CC3,n,28.2µM,n,n
Cc1ccc(C)c(N2CCN(C(=O)Cn3c(-c4cccs4)cc4ccccc43)CC2)c1,x,16µM,x,x
Cc1cc(C)n2ncc(C(=O)NCCc3ccccc3)c2n1,n,28µM,n,n
COc1cccc(/C=C/C(=O)OCC(=O)Nc2ccc(Cl)c(S(=O)(=O)N(C)C)c2)c1,n,x,n,n
Cc1ccc(-c2nnc(SCC(=O)NC3CC3)n2N)cc1,n,n,n,n
Cc1ccc(C)c(S(=O)(=O)N2CCN(CC(=O)NC(=O)NCc3ccco3)CC2)c1,n,x,n,n
COc1cccc(-c2nnc(-c3ccc(C(F)(F)F)cc3)o2)c1OC,n,n,n,u
O=C(NCc1ccccc1Br)c1cccs1,x,n,n,x
NC(=O)CN1N=C(c2cc(Cl)sc2Cl)CSC1=O,n,n,n,n
CCN(CC)c1nc(N)c2c(N)nc(OC)cc2c1C#N,x,n,n,x
COc1ccc(-c2nc3ccncc3[nH]2)cc1OC,n,28µM,n,n
O=C1C2C3C=CC(CO)(O3)C2C(=O)N1c1ccccc1-c1ccccc1 (stereo unspecified),31.6µM,n,n,6.31µM
COC(=O)C1=CN(CC2CCCO2)C=C(C(=O)OC)C1c1cc(OC)c(OC)c(OC)c1 (stereo unspecified),u,25.1µM,n,n
CCOc1ccccc1NC(=O)Cn1cnc2c1c(=O)n(C)c(=O)n2C,x,n,x,x
CCc1nc(N2CCCC2)c(C#N)c2c1CCCC2,n,20µM,n,n
Cc1ccc(N(C(C)C(=O)Nc2cc(Cl)ccc2Oc2ccccc2)S(C)(=O)=O)cc1 (stereo unspecified),n,n,n,u
COc1ccccc1CNC(=O)c1ccccc1NS(C)(=O)=O,n,28.2µM,n,n
CCOc1cccc(C2C=C(c3ccc4c(c3)OCO4)NC(c3ccccc3F)N2)c1O (stereo unspecified),x,n,x,x
COc1ccc(C2(CNC(=O)/C=C/c3ccco3)CCCC2)cc1OC,n,n,n,n
CCN(CC)C(=O)CSc1nc2ncc(Br)cc2[nH]1,n,n,n,n
COc1ccc(CNC(=O)c2cccc(C)c2[N+](=O)[O-])cc1,n,n,n,n
SMILES,PKM2 activator,ClpP mod,IL2 activator,NPSR antag
Cc1cc(NC(=O)NC(=O)c2ccccc2NC(=O)CN)ccc1Oc1ncc(Br)cn1,x,17.8µM,n,x
NC(=O)CC(NC(=O)Cc1ccc(Cl)cc1)c1ccc(NCC2CC2)c([N+](=O)[O-])c1 (stereo unspecified),n,n,n,n
CCOC(=O)c1cnn2c(C)cc(-c3ccc(F)cc3)nc12,n,28µM,n,n
CCOC(=O)c1[nH]c2cc3c(cc2c1NC(=O)CN1CCN(CCO)CC1)OCO3,n,25.1µM,n,n
COc1cccc(-n2nnnc2S(C)(=O)=O)c1,n,n,n,10µM
Nc1ccc2c(c1)[nH]c(=O)c1ccccc12,x,20µM,n,x
O=C1ON=C(c2ccccc2)/C1=C/c1ccc(OS(=O)(=O)c2ccccc2)cc1,u,n,n,6.31µM
CCn1ccc(C(=O)Nc2ncc(C)s2)n1,n,n,n,x
O=C(CN1C(=O)C(=O)N(CCC2=CCCCC2)C1=O)c1c[nH]c2ccccc12,x,11µM,n,x
O=C(CSc1nc(-c2ccccc2)c(-c2ccccc2)o1)N1CCOCC1,n,32µM,n,n
C=CCn1c(CCNC(=O)c2cccs2)nnc1SCC(=O)c1ccc(Cl)cc1,n,n,n,n
O=C1NC[C@H](CCCCN2C[C@H](Cc3ccccc3)N(CC3CCCCC3)C(=O)C2=O)N(CCc2ccccc2)C1=O,x,n,n,x
Nc1nc(SCC(=O)Nc2ccc(Br)cc2F)n[nH]1,22µM,n,n,n
O=C1OCC(c2ccccc2)=C1c1ccccc1,n,35.5µM,n,x

# Screening data as filed in PubChem BioAssay.
